Only some compounds are listed: those with a hit (about 5.3% of all), similar ones and a draw of the others.
Sfp inh: Sfp phosphopantetheinyl transferase inhibition | Q9F4F7 | Biochemical Sfp PPTase activity, qHTS | Potency, µM, usual class: inhibitors | actives 3.5% (n = 310,000);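 note: the enzyme is Sfp with the accession as filed and its product quenches rhodamine fluorescence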
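Fluorescence-quenching assay with 15 nM Sfp, 5 uM rhodamine-CoA and 12.5 uM BHQ-2-labelled ybbR peptide in pH 7.6 Hepes/MgCl2 buffer. Enzyme was pre-incubated with compound for 15 min at room temperature. Rate was taken from the 30-min fluorescence change (525/598 nm).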
JMJD2E inh: JMJD2E (human) inhibition; B2RXH2; JMJD2E catalytic domain, FDH-coupled NADH fluorescence (FDH is formaldehyde dehydrogenase); Potency, µM (series often up to 57.1 µM), actives largely listed as inhibitors; actives 1.6% (n = 230,000); AID 2147; active = well fitted inhibition curve with a large enough effect, not every such curve was filed as active; inconclusive = small, poorly fitted or top-dose-only effect, or another doubt; inactive = no such curve, though single readings can be large or run the other way; note: nearly all actives have a fitted effect of over 50% in size
Target sequence (B2RXH2 1-337 limits assumed): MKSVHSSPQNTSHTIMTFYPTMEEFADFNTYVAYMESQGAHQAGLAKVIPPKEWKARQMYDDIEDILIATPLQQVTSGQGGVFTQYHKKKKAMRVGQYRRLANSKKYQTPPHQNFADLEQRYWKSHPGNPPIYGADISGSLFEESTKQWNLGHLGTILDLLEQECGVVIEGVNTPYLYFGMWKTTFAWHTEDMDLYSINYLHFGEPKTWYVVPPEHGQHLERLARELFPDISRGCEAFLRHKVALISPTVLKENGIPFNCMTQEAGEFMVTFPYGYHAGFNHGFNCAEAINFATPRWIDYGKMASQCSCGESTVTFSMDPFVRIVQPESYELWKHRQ
Tau fluor counter: counter-screen for tau fibril formation inhibitors. actives 0.93% (n = 280,000). Potency, µM (top dose mostly 57.7 µM). tau K18 P301L Alexa594 fluorescence, heparin fibrillization; note: nearly all actives have a fitted effect of over 55% in size
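Human K18 P301L tau (15 uM unlabeled plus 0.24 uM Alexa 594-labeled, final) in 100 mM sodium acetate pH 7 was mixed with compound and 20 uM heparin and incubated 6 hr at 37 C.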
Tau fibril ThT: inhibitors of human tau fibril formation, thioflavin T binding; recombinant tau K18 P301L, heparin-induced fibrillization, ThT fluorescence; Potency, µM (titrated, usually from 57.4 µM), most hits filed as inhibitors; actives 2.1% (n = 270,000); P10636; note: nearly all actives have a fitted effect of over 55% in size
Target sequence (P10636 561-689 P618L limits assumed): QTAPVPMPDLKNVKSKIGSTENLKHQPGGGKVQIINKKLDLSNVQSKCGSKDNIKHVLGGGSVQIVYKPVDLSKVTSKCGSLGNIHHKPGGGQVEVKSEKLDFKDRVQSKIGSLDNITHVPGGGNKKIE
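Using a mix of unlabeled (15 uM) and Alexa 594-labeled (0.24 uM) tau K18 P301L, heparin-triggered fibrillization over 6 hr at 37 C was scored by ThT fluorescence.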
FBPA coupling cs: inhibits coupling enzyme system, counter-screen for aldolase hits; coupling enzyme system counterscreen, AmpLite Red fluorescence; activity change, negative = inhibition, % at 58.2 µM, hits read low; actives 0.67% (n = 290,000); AID 2472; in the data active = activity change below about -30%
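Coupling enzymes only (glyceraldehyde-3-phosphate) + compound, at 57.5 uM final, 10 min RT; add substrate/coupling/AmpLite Red mix, 20 min RT; fluorescence ex 525/em 598 nm. Actives flag coupling-system interference.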
Tau FP inhib: blocks human tau fibril formation measured by polarization; actives 0.39% (n = 280,000); AID 1468; K18 P301L tau heparin fibrillization, Alexa594 FP, 6 h; P10636; Potency, µM (series often up to 57.7 µM), actives largely listed as inhibitors; note: nearly all actives have a fitted effect of over 55% in size
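FP of Alexa 594-tau after heparin (20 uM) induction. Substrate: human K18 P301L, 15 uM unlabeled, 0.24 uM labeled. Buffer 100 mM sodium acetate pH 7. 6 hr, 37 C.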
A number is an active result; 0 = inactive; ? = inconclusive; - = no result shown; [ ] = remark or other dose. Unless noted, calls come from the whole dose curve; as a rule, active = well fitted curve in the direction sought with a large enough effect; inconclusive = small, poorly fitted or top-dose-only effect, or another doubt; inactive = no such curve, though single readings can be large; an effect the other way counts as inactive or inconclusive.

SMILES | Sfp inh | JMJD2E inh | Tau fluor counter | Tau fibril ThT | FBPA coupling cs | Tau FP inhib
O=C(O)c1cc(-c2ccco2)nc2cc3ccccc3cc12 | 11µM | ? | 0 | ? | 0 | 0
CC(=O)N1CCc2[nH]c3ccc(C)cc3c2C1 | 0 | - | - | - | 0 | -
CCN1CCN(CCOc2ccc(Cl)cc2)CC1 | 14.1µM | 0 | 0 | 0 | 0 | 0
CCCCn1c(=O)c2oc3ccccc3c2n(Cc2ccccc2C)c1=O | - | - | 0 | 0 | - | 0
CCN1CCc2c(sc(NC(=S)NC(=O)c3ccc(Cl)cc3)c2C(N)=O)C1 | 16µM | 0 | 0 | ? | 0 | 0
CCCCC(=O)Nc1nc(C)c(-c2csc(Nc3cc(Cl)ccc3OC)n2)s1 | ? | ? | ? | ? | 0 | 0
O=[N+]([O-])c1ccc(C2=Nn3c(Cn4nnc5ccccc54)nnc3SC2)cc1 | 20µM | 0 | 0 | - | 0 | 0
O=C(/C=C/c1ccco1)Nc1nnc(-c2ccco2)s1 | 0 | ? | 0 | 0 | 0 | 0
CN(C(=O)CSc1nc2ccc(NC(=O)c3cccc(F)c3)cc2s1)c1ccccc1 | - | - | ? | 0 | - | ?
Cc1cc(=O)n(Cc2ccccc2Cl)c2c1c(C)nn2-c1ccccc1 | - | - | 0 | 0 | - | ?
CC1CCN(c2ccc(/C=N\Nc3nncn3N)cc2[N+](=O)[O-])CC1 | 79.4µM | ? | 0 | 10µM | 0 | 0
COc1ccc2[nH]cc(CCNc3cc(-c4ccccc4Cl)ncn3)c2c1 | ? | - | - | - | 0 | -
C[C@]12CC[C@@H](O)C[C@@H]1CC[C@@H]1[C@@H]2CC[C@]2(C)C=CC[C@@H]12 | 0 | - | 0 | 0 | - | 0
Cc1cc(C(=O)N/N=C/c2c(CO)cnc(C)c2O)c2ccccc2n1 | 0 | - | - | - | - | -
Cc1ccc(C)c2[nH]c(=O)c(C(c3nnnn3Cc3ccccc3)N3CCc4ccccc4C3)cc12 (centres undefined) | ? | ? | 0 | 22µM | 0 | ?
COc1ccc2c(c1)O[C@@H](c1cccc(C(F)(F)F)c1)[C@H](OC(=O)N[C@H](C)C1CCCCC1)C2=O | 0 | 0 | 0 | 0 | 0 | 0
C[N+]1(C)C2CCC1CC(OC(=O)C(O)c1ccccc1)C2 (centres undefined) | 0 | 0 | 0 | 0 | 0 | 0
COC(=O)c1c(NC(=O)CN2CCC3(O)CCCCC3C2c2ccc(OC)cc2OC)sc(C)c1C (centres undefined) | 20µM | 0 | 0 | 0 | 0 | 0
Cc1[nH]c2ccccc2c1N=Nc1ccccc1F | 0 | 0 | 13µM[quencher] | 13µM | 0 | ?
Cc1cc(=O)oc2cc(OCC(=O)N3CCOCC3)ccc12 | 32µM | ? | 0 | ? | 0 | 0
O=C1CCCC/C1=C\Nc1ccc(O)cc1 | 22µM | ? | ? | 16µM | -68 | ?
O=c1nc2n(c3ccccc13)Cc1ccccc1-2 | 0 | ? | 0 | 0 | 0 | 0
CC1CCN(CCCCOc2ccccc2F)CC1 | 0 | - | - | - | 0 | -
COc1ccc(CCN2C(=O)CC(Nc3ccc(N4CCOCC4)cc3)C2=O)cc1OC (centres undefined) | 0 | ? | 0 | 12.6µM | 0 | 0
CCn1c(O)c(/C=N/N=C2CCCCC2)c2cc(C3=NNC(=O)CC3)ccc21 | ? | ? | 0 | 10µM | -35 | 0
SMILES | Sfp inh | JMJD2E inh | Tau fluor counter | Tau fibril ThT | FBPA coupling cs | Tau FP inhib
COc1ccc(CC(=O)NCc2ccc3c(c2)CCN3C(=O)c2ccc(C)cc2)cc1OC | - | - | 0 | 0 | - | 0
C/C(=N\Nc1nnc(C)c(=O)[nH]1)C(=O)O | 0 | 0 | 0 | 0 | -51 | ?
C=CCN1C(=O)C(CC(=O)O)SC1=Nc1ccc(N=Nc2ccccc2)cc1 (centres undefined) | 0 | 0 | 0 | 11µM | 0 | 0
CCc1ccc2[nH]c(=O)c(C(c3nnnn3CC3CCCO3)N3CCCc4ccccc43)cc2c1 (centres undefined) | 8.9µM | ? | 0 | 11µM | -31 | ?
Fc1cccc(Cl)c1CNc1ccc(N2CCCC2)cc1 | ? | 11.2µM | ? | 5.62µM | 0 | 11.2µM
O=C(c1cc(C(F)(F)F)cc(C(F)(F)F)c1)N1CCC2(CC1)CN(c1ncccn1)C2 | 0 | - | - | - | 0 | -
CC(C)(c1ccccc1)c1ccc(OCC(O)CNC2CCN(Cc3ccccc3)CC2)cc1 (centres undefined) | 79.4µM | 10µM | 0 | ? | 0 | 0
NC(N)=N/N=C/c1cc([N+](=O)[O-])ccc1O | 0 | 0 | 0 | ? | 0 | 0
COc1ccc(NC(=S)N(CCCN2CCN(C)CC2)Cc2cccs2)cc1 | 0 | 0 | 0 | 0 | 0 | 0
O=C1c2cccc3c([N+](=O)[O-])c(O)cc(c23)C(=O)N1Nc1ccccc1 | 0 | 0 | 0 | 5.01µM | 0 | 0
NCCC[C@@H](N)C(=O)O | ? | - | 0 | 0 | - | 0
Cn1c(=O)[nH]c2nnc(-c3ccc(Cl)c(Cl)c3)nc2c1=O | ? | 0 | 0 | 16µM | 0 | 0
c1ccc(-c2nc(-c3ccco3)cs2)nc1 | 44.7µM | ? | 0 | ? | 0 | 0
CC(=O)c1cccc(NC(=O)CCS(=O)(=O)c2ccc(Br)s2)c1 | 0 | 0 | 0 | 0 | 0 | 0
COc1ccc(Cl)cc1NC(=O)c1sc2nc(-c3ccc(OC)c(OC)c3)ccc2c1N | - | - | ? | ? | - | 0
Cc1cc(=O)oc2cc(OCC(=O)NCCN3CCOCC3)ccc12 | 0 | - | - | - | - | -
C/C(=N\Nc1nc(-c2ccc(C)cc2C)cs1)c1cc2ccccc2oc1=O | 39.8µM | 0 | 0 | ? | 0 | 0
O=C(Nc1ccc(N2CCOCC2)cc1)C1CC(=O)N(c2ccc(Cl)cc2)C1 (centres undefined) | 0 | 0 | 0 | ? | 0 | 0
Cc1ccc(CCNC(=O)CCCn2c(=O)c3cccn3c3ccc(F)cc32)cc1 | - | - | 0 | 0 | - | 0
CN(C)c1ccc(/C=C/C(=O)c2cc(Cl)ccc2O)cc1 | 0 | 0 | ? | 4µM | 0 | 0
c1ccc(CN2CCN(C3=Nc4cccc5cccc3c45)CC2)cc1 | 0 | 0 | 0 | ? | 0 | 0
COc1ccccc1C(=O)Nc1ccc(C(=O)OCc2cc(=O)n3ccsc3n2)cc1 | - | - | 0 | 0 | - | 0
